Experimental data from PubChem BioAssay (NCATS).
Inconclusive results are not listed. Calls of active or inactive are those of the source. Unless noted, calls follow the shape of the dose curve; as a rule, active = well fitted curve in the direction sought with a large enough effect; inconclusive = small, poorly fitted or top-dose-only effect, or another doubt; inactive = no such curve, though single readings can be large; an effect the other way counts as inactive or inconclusive.

Columns and labels:
[1] = molecular target: Voltage-gated inwardly rectifying potassium channel KCNH2 (Homo sapiens) (UniProt Q12809); test: qHTS Assay for Small Molecule Inhibitors of the Human hERG Channel Activity (AID 588834);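 also: lower thallium flux fluorescence means stronger hERG block; nearly all actives have a fitted effect of over 50% in size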; also: potency is read from the fitted curve at half-maximal effect
How it was run: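 hERG block measured as reduced thallium-dye (FluxOR) fluorescence after stimulation buffer addition, read over 2 min. Cells were hERG-BacMam-transduced U2OS exposed to compound ~10 min […]; concentration-response fitted with Hill equation for AC50.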

[2] = molecular target: Glutaminase kidney isoform, mitochondrial (Homo sapiens) (UniProt O94925); test: qHTS for Inhibitors of Glutaminase (GLS): LOPAC Validation (AID 624146); also: nearly all actives have a fitted effect of over 60% in size; also: potency is read from the fitted curve at half-maximal effect
How it was run: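 Two-point fluorescence kinetic (t0, 30 min RT) for hKGA; glutamate detected via glutamate oxidase–HRP–Amplex Red. Substrate: 1 mM L-glutamine solution; buffer 45 mM KH2PO4, pH 8.2.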

[3] = qHTS of Trypanosoma Brucei Inhibitors: LOPAC Validation (AID 624147); also: potency is read from the fitted curve at half-maximal effect
How it was run: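 Quantitative HTS: titrated library compounds versus trypanosomal pyruvate kinase in TEA buffer (pH 7.2) containing KCl, MgCl2, BSA and Tween-20. Reactions were initiated with ADP, 130 uM final. Kinase-Glo Plus luminescence was read after 45 min at RT.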

[4] = molecular target: Glucagon-like peptide 1 receptor (Homo sapiens) (UniProt P43220); test: qHTS of GLP-1 Receptor Agonists: LOPAC Validation (AID 624148);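 also: higher luminescence signal means agonism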
How it was run: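 HEK293 cells stably co-expressing a cAMP-responsive luciferase reporter and a hypersensitive GLP-1R were plated 12 h at 37 °C and exposed to compounds for 4-6 hr at 37 °C, 5% CO2. Luminescence was read 12 min after adding detection reagent.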

[5] = HTS Assay for Allosteric Antagonists of the Human D2 Dopamine Receptor: Hit Validation in HTRF (AID 624455); also: potency is read from the fitted curve at half-maximal effect;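 also: stable D1 dopamine receptor cell line scored for blocking the D1 response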
How it was run: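 Inhibition of the D1-mediated response is measured by HTRF in cells that stably express the D1 dopamine receptor. Compounds reaching this step are hits from calcium-flux antagonism testing at EC80 dopamine in inducible Hek293 Trex D2 cells.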

[6] = qHTS of Nrf2 Activators: LOPAC Validation (AID 624149)
How it was run: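 Cells (AREc32_Fluc) are plated at 1000 per well in OPTI-MEM containing 5% FBS and left overnight. Compounds are pinned in and incubated 24 hr at 37 deg C, and firefly luciferase is detected with Steady-Glo.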

[7] = molecular target: Luciferin 4-monooxygenase (Photinus pyralis) (UniProt P08659); test: Biochemical firefly luciferase enzyme assay for NPC (AID 624030);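 also: purified P. pyralis luciferase at 10 nM with luciferin and ATP substrate; series mostly up to about 59 µM; nearly all actives have a fitted effect of over 70% in size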
How it was run: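 Counter-screen for direct inhibition of the luciferase enzyme by approved-drug library compounds, run at 10 nM enzyme in 50 mM Tris acetate (final). Luminescence was read within 5 min of enzyme-buffer addition and normalized to PTC124 versus DMSO (0%).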

[8] = S16 Schwann cell viability assay (CellTiter-Glo assay) (AID 624031);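 also: native untransfected S16 rat Schwann cells; cellular ATP luminescence as a viability measure; series mostly up to about 58 µM; nearly all actives have a fitted effect of over 70% in size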
How it was run: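 Cells were seeded at 500-750 per well in phenol red-free DMEM with 10% FBS and left overnight. Compounds or DMSO were pinned in, incubation ran 24 h at 37 °C/5% CO2, then CellTiter-Glo reagent was added and luminescence measured.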

[9] = S16 Schwann cell PMP22 intronic element firefly luciferase assay (AID 624032); also: series mostly up to about 58 µM; nearly all actives have a fitted effect of over 30% in size
How it was run: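 Rat S16 Schwann cells stably carrying a PMP22 intronic element-driven Fluc reporter were seeded overnight, then exposed to compounds for 24 h at 37 °C. Luminescence was normalized to PTC124 (positive control) and DMSO (0% activity).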

[10] = S16 Schwann cell PMP22 intronic element beta-lactamase assay (AID 624044; calls by dose curve; also: nearly all actives have a fitted effect of over 15% in size)
How it was run: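 Beta-lactamase reporter under a PMP22 intronic regulatory element in stable S16 rat Schwann cells; 24 h compound exposure. 460 nm blue signal normalized between DMSO (0%) and potassium clavulanate, with 535 nm FRET tracking viability; curves classed by r2 and response.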

Measured: Potency

Glucagon-like peptide 1 receptor (Homo sapiens), sequence (P43220 whole entry, looked up): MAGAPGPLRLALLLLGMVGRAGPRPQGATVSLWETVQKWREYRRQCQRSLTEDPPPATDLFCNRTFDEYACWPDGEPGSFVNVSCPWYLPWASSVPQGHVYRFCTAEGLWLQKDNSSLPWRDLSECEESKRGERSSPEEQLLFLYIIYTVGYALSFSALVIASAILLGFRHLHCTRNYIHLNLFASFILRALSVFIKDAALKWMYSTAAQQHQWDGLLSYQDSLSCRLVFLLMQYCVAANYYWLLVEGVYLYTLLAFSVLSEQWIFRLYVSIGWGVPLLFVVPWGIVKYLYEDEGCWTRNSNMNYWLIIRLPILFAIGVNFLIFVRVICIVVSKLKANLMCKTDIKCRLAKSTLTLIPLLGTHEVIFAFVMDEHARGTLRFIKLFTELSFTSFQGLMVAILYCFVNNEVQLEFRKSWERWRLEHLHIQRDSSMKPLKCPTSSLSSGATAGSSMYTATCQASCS
Glutaminase kidney isoform, mitochondrial (Homo sapiens), sequence (O94925 whole entry, looked up, canonical isoform): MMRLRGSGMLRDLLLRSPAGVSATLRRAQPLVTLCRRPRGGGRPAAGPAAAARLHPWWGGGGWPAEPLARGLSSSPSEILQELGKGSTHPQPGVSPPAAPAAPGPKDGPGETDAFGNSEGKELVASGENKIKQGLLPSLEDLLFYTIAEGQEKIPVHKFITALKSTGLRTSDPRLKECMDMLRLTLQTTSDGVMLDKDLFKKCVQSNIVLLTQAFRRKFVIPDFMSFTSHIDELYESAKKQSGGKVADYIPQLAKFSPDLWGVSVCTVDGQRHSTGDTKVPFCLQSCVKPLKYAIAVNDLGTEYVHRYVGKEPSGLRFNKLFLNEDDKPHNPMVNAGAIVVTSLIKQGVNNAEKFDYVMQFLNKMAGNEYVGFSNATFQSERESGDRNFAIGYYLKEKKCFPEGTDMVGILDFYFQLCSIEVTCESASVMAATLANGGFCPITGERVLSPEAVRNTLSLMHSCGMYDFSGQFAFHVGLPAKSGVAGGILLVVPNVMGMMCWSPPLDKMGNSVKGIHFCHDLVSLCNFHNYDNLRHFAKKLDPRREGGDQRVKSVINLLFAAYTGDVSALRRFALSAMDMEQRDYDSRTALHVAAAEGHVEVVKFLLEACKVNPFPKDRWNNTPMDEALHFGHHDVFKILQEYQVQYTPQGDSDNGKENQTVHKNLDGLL
Luciferin 4-monooxygenase (Photinus pyralis), sequence (P08659 whole entry, looked up): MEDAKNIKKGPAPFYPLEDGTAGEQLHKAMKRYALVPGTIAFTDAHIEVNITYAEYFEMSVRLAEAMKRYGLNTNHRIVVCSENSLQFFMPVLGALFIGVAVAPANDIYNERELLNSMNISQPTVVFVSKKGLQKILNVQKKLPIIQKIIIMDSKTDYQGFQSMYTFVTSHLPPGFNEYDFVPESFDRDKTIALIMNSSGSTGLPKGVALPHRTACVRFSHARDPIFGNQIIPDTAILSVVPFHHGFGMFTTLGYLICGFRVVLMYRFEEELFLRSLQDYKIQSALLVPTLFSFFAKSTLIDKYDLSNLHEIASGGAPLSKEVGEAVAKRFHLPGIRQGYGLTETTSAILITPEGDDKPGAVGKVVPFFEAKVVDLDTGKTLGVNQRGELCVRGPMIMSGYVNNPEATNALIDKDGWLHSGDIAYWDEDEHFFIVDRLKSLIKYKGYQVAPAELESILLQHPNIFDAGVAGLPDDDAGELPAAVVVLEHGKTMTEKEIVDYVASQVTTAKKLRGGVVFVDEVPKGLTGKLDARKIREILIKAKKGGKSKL
Voltage-gated inwardly rectifying potassium channel KCNH2 (Homo sapiens), sequence (Q12809 whole entry, looked up): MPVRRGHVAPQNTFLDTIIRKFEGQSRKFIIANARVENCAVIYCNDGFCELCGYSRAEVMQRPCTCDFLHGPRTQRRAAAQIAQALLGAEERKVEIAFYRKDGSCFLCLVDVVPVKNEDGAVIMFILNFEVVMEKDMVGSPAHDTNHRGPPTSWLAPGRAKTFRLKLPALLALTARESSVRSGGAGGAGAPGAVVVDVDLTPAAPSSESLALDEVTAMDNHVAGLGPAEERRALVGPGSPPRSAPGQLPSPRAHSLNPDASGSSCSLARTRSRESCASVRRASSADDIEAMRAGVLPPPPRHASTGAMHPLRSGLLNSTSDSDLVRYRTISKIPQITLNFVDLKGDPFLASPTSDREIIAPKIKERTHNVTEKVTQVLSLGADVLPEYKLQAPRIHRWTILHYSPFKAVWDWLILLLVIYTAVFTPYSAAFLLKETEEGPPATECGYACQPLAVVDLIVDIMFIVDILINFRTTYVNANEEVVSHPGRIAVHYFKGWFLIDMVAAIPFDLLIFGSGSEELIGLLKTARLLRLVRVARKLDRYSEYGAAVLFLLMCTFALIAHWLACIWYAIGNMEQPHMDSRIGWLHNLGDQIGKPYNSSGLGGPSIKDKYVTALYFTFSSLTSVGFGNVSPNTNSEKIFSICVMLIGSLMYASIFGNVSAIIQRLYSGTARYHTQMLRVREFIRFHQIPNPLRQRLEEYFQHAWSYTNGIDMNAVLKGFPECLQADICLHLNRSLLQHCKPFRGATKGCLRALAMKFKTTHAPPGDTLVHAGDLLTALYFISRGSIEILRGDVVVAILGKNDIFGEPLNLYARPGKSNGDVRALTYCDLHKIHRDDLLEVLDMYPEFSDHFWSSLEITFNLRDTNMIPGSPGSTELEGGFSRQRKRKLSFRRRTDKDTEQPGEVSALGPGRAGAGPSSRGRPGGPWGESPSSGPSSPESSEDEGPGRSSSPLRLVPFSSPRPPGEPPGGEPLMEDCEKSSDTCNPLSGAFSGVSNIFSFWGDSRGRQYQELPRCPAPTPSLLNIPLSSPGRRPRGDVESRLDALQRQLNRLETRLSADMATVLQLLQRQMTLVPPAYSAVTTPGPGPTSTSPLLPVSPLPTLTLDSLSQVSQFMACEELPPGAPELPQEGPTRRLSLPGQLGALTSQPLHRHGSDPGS

NC(=O)C(=O)O
inactive: [1] | [2] | [3] | [4] | [5]

NCCSSCCN
inactive: [1] | [2] | [3] | [4] | [5]

Cc1ccc(C(=O)O[C@H](C(=O)O)[C@@H](OC(=O)c2ccc(C)cc2)C(=O)O)cc1 (tested in a mixture with another compound)
inactive: [1] | [2] | [3] | [4] | [5]

N=C(N)SCCc1ccc(CCSC(=N)N)cc1
inactive: [1] | [2] | [4] | [6] | [5]

CCCCC/C=C\CC(O)/C=C/c1cccc(CC(O)CCCCO)n1 (stereo not drawn)
inactive: [1] | [2] | [3] | [4] | [5]

CN(C)C(N)=NCCC[C@H](N)C(=O)O
inactive: [1] | [2] | [4] | [6] | [5]

N[C@@H](CC(=O)O)C(=O)O
inactive: [1] | [2] | [3] | [4] | [6] | [5]

CC1(C)CCC=[N+]1[O-]
inactive: [1] | [2] | [3] | [4] | [6] | [5]

O=C(O)CC[C@@H](C(=O)O)N1C(=O)c2ccccc2C1=O
inactive: [1] | [2] | [3] | [4] | [5]

O=S(=O)(c1cccc2c(I)cccc12)N1CCCNCC1
inactive: [2] | [3] | [4] | [6] | [5]
active: [1] 11.2 µM

CCCCCCCCCCCCCCCCCCNC(=O)OCC(COP(=O)([O-])OCC[n+]1ccsc1)OC (stereo not drawn)
inactive: [1] | [2] | [3] | [4] | [6] | [5]

NCCCS(=O)(=O)O
inactive: [1] | [2] | [3] | [4] | [5]

O=C(/C=C/c1ccc(O)cc1)c1ccc(O)cc1O
inactive: [3] | [4] | [5]
active: [1] 3.98 µM | [2] 10 µM

CN=c1nc(-c2ccccc2)n(-c2ccccc2)s1
inactive: [2] | [4] | [5]
active: [1] 11.2 µM | [3] 8.49 µM

CN(C)c1nc2c(Br)c(Br)c(Br)c(Br)c2[nH]1
inactive: [1] | [2] | [3] | [4] | [6] | [5]

CC(=O)SCC[N+](C)(C)C
inactive: [1] | [2] | [3] | [4] | [5]

NC(N)=NC(=O)c1nc(Cl)c(N2CCCCCC2)nc1N
active: [1] 8.91 µM
inactive: [2] | [3] | [4] | [6] | [5]

O=C(/C=C/c1ccc(O)c(O)c1)OCCc1ccccc1
inactive: [1] | [3] | [4] | [5]
active: [2] 0.891 µM

COc1cc(C(O)CO)ccc1OS(=O)(=O)O (stereo not drawn)
inactive: [1] | [2] | [3] | [4] | [5]

C[C@@H](CN1CCC(Cc2ccccc2)CC1)[C@@H](O)c1ccc(O)cc1
active: [1] 0.631 µM
inactive: [2] | [3] | [4] | [6] | [5]

CN1CCc2cc(NC(=O)Nc3cccnc3)ccc21
inactive: [1] | [2] | [3] | [4] | [6] | [5]

N#C/C(=C\c1c[nH]c2ccccc12)C(=O)c1ccc(O)c(O)c1
inactive: [1] | [3] | [4] | [6] | [5]
active: [2] 1.12 µM

COC1=C(OC)C(=O)c2ccccc2C1=O
active: [2] 10 µM
inactive: [1] | [3] | [4] | [6] | [5]

O=c1[nH]c2cc(Cl)c(Cl)cc2[nH]c1=O
inactive: [1] | [2] | [4] | [5]

O=C1O/C(=C/Br)CCC1c1cccc2ccccc12 (stereo not drawn)
active: [1] 5.62 µM
inactive: [3] | [4] | [6] | [5]

CN1CCc2ccccc2Cc2[nH]c3ccccc3c2CC1
active: [1] 8.91 µM
inactive: [4] | [5]

O=C(Nc1cccc(C(=O)Nc2ccc(S(=O)(=O)O)c3cc(S(=O)(=O)O)cc(S(=O)(=O)O)c23)c1)Nc1cccc(C(=O)Nc2ccc(S(=O)(=O)O)c3cc(S(=O)(=O)O)cc(S(=O)(=O)O)c23)c1
inactive: [1] | [4] | [5]

Cc1cc(NC(=O)Nc2ccc3c(ccn3C)c2)sn1
inactive: [1] | [4] | [5]

O=C(c1cc(O)c(O)c([N+](=O)[O-])c1)c1ccccc1F
inactive: [1] | [3] | [4] | [6] | [5]

CCCCCCCCCCCCCCCCCC(=O)OC(CC(=O)O)C[N+](C)(C)C (stereo not drawn)
inactive: [1] | [3] | [4] | [6] | [5]

O=C(O)[C@@H]1C[C@H](C(=O)O)N1
inactive: [1] | [3] | [4] | [6] | [5]

CCCCCCCCCCCCCCCCCC(=O)NCC(COP(=O)([O-])OCC[N+](C)(C)C)OCC (stereo not drawn)
inactive: [1] | [3] | [4] | [5]

NCCCCCCCCCCN
inactive: [1] | [3] | [4] | [6] | [5]

CC(C)NC[C@H](O)COc1cccc2[nH]ccc12
inactive: [1] | [4] | [5]

COc1cc2c(CCNC(C)=O)c[nH]c2cc1Cl
inactive: [1] | [3] | [4] | [6] | [5]

CCN1/C(=C/C(C)=O)Sc2ccc(OC)cc21
inactive: [1] | [2] | [4] | [6] | [5]

CO[C@@]1(NC(=O)Cc2cccs2)C(=O)N2C(C(=O)O)=C(COC(N)=O)CS[C@@H]21
inactive: [7]

O=C1C(SCCO)=C(SCCO)C(=O)c2ccccc21
active: [2] 10 µM
inactive: [1] | [4] | [5]

Fc1cccc(/C=N/N=C/c2cccc(F)c2)c1
inactive: [1] | [4] | [5]

CC(=O)c1ccc(OCC(=O)N2CCCCC2)cc1
inactive: [7]

O=c1[nH]c2cc(C(F)(F)F)ccc2n1-c1cc(C(F)(F)F)ccc1O
inactive: [1] | [3] | [4] | [6] | [5]

OCC1O[C@H](O)C(Cl)C(O)C1O (stereo partly drawn)
inactive: [1] | [3] | [4] | [6] | [5]

CC12C(=O)OC(=O)C1(C)C1CCC2O1 (stereo not drawn)
inactive: [1] | [4] | [6] | [5]

O=C1NC(O)=NC1(c1ccccc1)c1ccccc1
inactive: [1] | [5]

Cn1c(=O)c2[nH]c(-c3ccccc3)nc2n(C)c1=O
inactive: [1] | [2] | [4] | [6] | [5]

Oc1cc(O)cc(/C=C/c2ccc(O)c(O)c2)c1
active: [2] 2 µM
inactive: [1] | [4] | [5]

COc1ccccc1N1CCN(CCCCNS(=O)(=O)c2cccc3c(N(C)C)cccc23)CC1
active: [1] 1.41 µM
inactive: [4] | [6] | [5]

COc1cc2nc(N3CCN(C(=O)OCc4ccccc4)C(C(=O)NC(C)(C)C)C3)nc(N)c2cc1OC (stereo not drawn)
inactive: [1] | [3] | [4] | [6] | [5]

N#C/C(=C\c1ccc(O)c(O)c1)C(=O)c1ccc(O)c(O)c1
inactive: [1] | [3] | [4] | [6] | [5]

c1ccc(-c2ccccn2)nc1
inactive: [1] | [2] | [4] | [6] | [5]

C[N+](C)(C)CCOP(=O)(O)OP(=O)([O-])OC[C@H]1O[C@@H](n2ccc(N)nc2=O)[C@H](O)[C@@H]1O
inactive: [1] | [4] | [6] | [5]

C#CCN1C(C)=C(C(=O)OC)C(c2cccc([N+](=O)[O-])c2)C(C(=O)OCC)=C1C (stereo not drawn)
inactive: [1] | [4] | [6] | [5]

Cc1ccc(O)c(N=Nc2ccccc2)n1
active: [3] 19 µM
inactive: [1] | [4] | [6] | [5]

COc1cc(OC)c(/C=C2/C(=O)Nc3ccccc32)c(OC)c1
inactive: [1] | [3] | [4] | [6] | [5]

O=c1[nH]c2cc([N+](=O)[O-])c([N+](=O)[O-])cc2[nH]c1=O
inactive: [1] | [3] | [4] | [6] | [5]

O=C(O)CC1CCCc2ccccc2C1O (stereo not drawn)
inactive: [1] | [3] | [4] | [6] | [5]

CC(=O)N[C@H](C(=O)O)C(C)(C)SN=O
inactive: [1] | [3] | [4] | [6] | [5]

NC(CCCP(=O)(O)O)C(=O)O (stereo not drawn)
inactive: [1] | [4] | [6] | [5]

CC(N)C(=O)OC(C)(C)Cc1ccc(Cl)cc1 (stereo not drawn)
not listed: [1] | [2] | [3]
inactive: all other assays above

O=C(CCN1CCN(CCO)CC1)N1c2ccccc2Sc2ccc(C(F)(F)F)cc21
inactive: [7] | [8] | [10]

COc1cccc(OC)c1OCCNCC1COc2ccccc2O1 (stereo not drawn)
inactive: [2] | [3] | [4] | [6]
active: [5] 0.092 µM

CNCC[C@H](Oc1ccc(C(F)(F)F)cc1)c1ccccc1
inactive: [2] | [3] | [4] | [6] | [5]

CO/S(=N\S(=O)(=O)c1ccc(Cl)cc1)c1ccc([N+](=O)[O-])cc1 (stereo not drawn)
inactive: [2] | [3] | [4] | [6] | [5]

CN(C)c1nc(N)c(C(=O)N=C(N)N)nc1Cl
inactive: [2] | [3] | [4] | [6] | [5]

CCOC(=O)C1=C(C)NC(C)=C(C(=O)OCC)C1c1c(F)c(F)c(F)c(F)c1F
inactive: [2] | [3] | [4] | [6] | [5]

CC(COc1ccc(/C=C/c2ccccc2)cc1)[N+](C)(C)C (stereo not drawn)
inactive: [2] | [3] | [4] | [6] | [5]

O=C(/C=C/c1ccccc1)NCCO
inactive: [8] | [9] | [10]

N=C(N)N
inactive: [7]

CCC1C(=O)OCC1Cc1cncn1C (stereo not drawn)
not listed: [1]
inactive: all other assays above

O=C(c1ccc(OCCCc2cnc[nH]2)cc1)C1CC1
inactive: [2] | [3] | [4] | [6] | [5]

NC(=O)C1=CN(C2OC(COP(=O)(O)OP(=O)(O)OC[C@H]3O[C@@H](n4cnc5c(N)ncnc54)[C@H](OP(=O)(O)O)[C@@H]3O)C(O)C2O)C=CC1 (stereo partly drawn)
inactive: [2] | [3] | [4] | [6] | [5]
